Autophagy mod = autophagy modulators in MEF cells, primary screen, imaging, high-content, MEF GFP-LC3; MEF GFP-LC3 puncta imaging; test concentration mostly 10 µM; calls only at 10 µM (by protocol); 0.98% of 190,000 active; AID 463193, 2010;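 active means percentage of spot-positive cells more than 3 SD above its plate mean, without a fluorescence outlier flag or 80% toxicity; inconclusive means no clear call, values can overlap the other calls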
Insulin prom up = insulin promoter activators in MIN6 cells, imaging, high-content screening, mouse beta cells; MIN6 insulin promoter-GFP reporter; active compounds read high; z-score at 5 µM; 0.3% of 190,000 active; AID 1625, 2009;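 active means z-score above 3 at 5 µM with at least 500 cells counted in the well; inconclusive means wells under 500 cells, flagged as cytotoxic or low count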
INS promoter inh = inhibitors of insulin promoter-driven GFP, primary screen, imaging, TRM-6 cells (human fetal islet line), eGFP reporter, cell count; reporter expression induced with tamoxifen; inhibition, % at 2 µM; 0.9% of 130,000 active; AID 1273, 2008;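 active means inhibition above the mean plus 3 SD, with well images judged a real hit on visual review, cut at about 60% in these data, passing the limit was not always enough; inconclusive means inhibition over the cutoff but images rejected on review; inactive means inhibition not above the cutoff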
PERK inh = block of dimerizer-induced PERK translation repression, primary screen, PERK inhibitor project, CHO PERK-DD cells, SEAP luminescence, HTS; Eukaryotic translation initiation factor 2-alpha kinase 3 (Homo sapiens), Q9NZJ5; CHO PERK-DD fusion, SEAP luminescence translation reporter; inhibition, % at 5.6 µM; 0.17% of 220,000 active;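 active means inhibition above the mean inhibition of all tested compounds plus 3 SD, set separately per screening campaign, cut at about 2.9% in these data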;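 further: PERK kinase domain activated by AP20187 dimerizer at 100 nM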
Target sequence (Q9NZJ5 whole entry, looked up, the tested form may be a part): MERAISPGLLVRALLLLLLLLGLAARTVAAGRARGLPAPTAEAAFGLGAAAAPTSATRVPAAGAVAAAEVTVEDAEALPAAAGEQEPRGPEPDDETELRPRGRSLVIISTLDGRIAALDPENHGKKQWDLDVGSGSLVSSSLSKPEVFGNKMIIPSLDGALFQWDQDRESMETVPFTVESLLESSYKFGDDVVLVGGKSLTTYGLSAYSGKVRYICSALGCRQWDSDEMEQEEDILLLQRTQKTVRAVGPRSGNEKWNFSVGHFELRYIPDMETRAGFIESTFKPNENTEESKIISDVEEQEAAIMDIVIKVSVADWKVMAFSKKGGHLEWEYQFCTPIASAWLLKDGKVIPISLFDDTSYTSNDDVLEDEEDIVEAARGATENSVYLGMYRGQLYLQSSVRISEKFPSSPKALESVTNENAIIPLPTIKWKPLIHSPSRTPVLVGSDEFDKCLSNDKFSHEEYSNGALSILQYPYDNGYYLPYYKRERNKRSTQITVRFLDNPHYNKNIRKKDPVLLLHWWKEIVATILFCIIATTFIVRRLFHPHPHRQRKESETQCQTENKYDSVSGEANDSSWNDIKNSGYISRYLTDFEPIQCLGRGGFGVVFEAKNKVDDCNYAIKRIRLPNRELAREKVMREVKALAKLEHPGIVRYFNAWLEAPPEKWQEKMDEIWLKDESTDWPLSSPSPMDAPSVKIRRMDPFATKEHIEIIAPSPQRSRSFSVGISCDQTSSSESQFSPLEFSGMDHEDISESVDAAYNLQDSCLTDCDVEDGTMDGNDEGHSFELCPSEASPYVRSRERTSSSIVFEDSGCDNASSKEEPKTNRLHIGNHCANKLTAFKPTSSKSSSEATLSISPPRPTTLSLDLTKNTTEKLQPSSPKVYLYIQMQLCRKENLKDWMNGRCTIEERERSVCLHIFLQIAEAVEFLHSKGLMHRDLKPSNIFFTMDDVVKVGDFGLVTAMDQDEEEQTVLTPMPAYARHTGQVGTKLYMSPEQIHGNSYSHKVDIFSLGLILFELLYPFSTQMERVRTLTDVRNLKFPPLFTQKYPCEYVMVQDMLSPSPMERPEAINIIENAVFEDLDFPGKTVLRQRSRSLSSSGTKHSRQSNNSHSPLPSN
eIF4E 4G PPI = eIF4E–eIF4G protein interaction inhibitors, primary screen, biochemical, uHTS, TR-FRET, eIF4GI fragment; TR-FRET eIF4E-eIF4GI(517-606) binding, 2 h; inhibition, % at 21.7 µM; AID 782, 2007; Eukaryotic translation initiation factor 4E (Mus musculus) + Eukaryotic translation …; 0.37% of 220,000 active;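 active means inhibition above about 30%, limit read from the data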
Large screens that a line does not name were inactive; [ ] = dose if it differs, or a comment. Shown are actives, neighbours in structure and some others; about 2% of the full set was active somewhere.

O=C(O)c1cccnc1SCc1ccccc1Cl	none
O=C(CSc1nnc(-c2ccccc2)n1C1CCCCC1)Nc1ccc(S(=O)(=O)Nc2ccccn2)cc1	eIF4E 4G PPI 52.8
COC(=O)c1[nH]c2ccccc2c1NC(=O)CN1CCN(C(=O)c2ccco2)CC1	INS promoter inh 90.9
COc1ccc(N2CCN(c3ccc(Cl)nn3)CC2)cc1	none (no result: INS promoter inh)
O=C(/C=C/c1ccc2c(c1)OCO2)NCc1ccncc1	none (no result: Autophagy mod, INS promoter inh)
CCCn1c(SCC(=O)c2c(C)[nH]c(C)c2C(=O)OCC)nc2ccccc21	none
COc1ccc2nc3cc(Cl)ccc3c(Nc3cc(C(C)C)c(O)cc3C)c2c1	none (no result: Autophagy mod, Insulin prom up, INS promoter inh)
O=C(NCc1ccco1)c1cc2ccccc2c(=O)o1	INS promoter inh 79
CC(C)(C)n1nnnc1CN1CCN(C(c2ccccc2)c2ccccc2)CC1	none (no result: Insulin prom up)
CCC(C)C(=O)Nc1nnc(SCC(=O)NC(C)(C)C)s1 (centres undefined)	none
CC(=O)c1cccc(NC(=O)c2nc(-c3ccccc3)oc2C)c1	eIF4E 4G PPI 40
COc1ccccc1CNC(=O)c1ccc(OC(C)C)cc1	none
Cc1cc(NC(=O)CCCn2nc([N+](=O)[O-])c(Cl)c2C)no1	Autophagy mod active
COc1ccc(C2CC(=O)C(C(c3ccc(O)cc3)C3C(=O)CC(c4ccc(OC)cc4)CC3=O)C(=O)C2)cc1 (centres undefined)	none (no result: Autophagy mod, INS promoter inh)
c1ccc(Cn2nnc3c(NCc4ccc5c(c4)OCO5)nc(C4CC4)nc32)cc1	Autophagy mod active (no result: INS promoter inh)
COc1cc(C2/C(=C(/O)c3ccccc3)C(=O)C(=O)N2c2ccccn2)ccc1O (centres undefined)	eIF4E 4G PPI 82 (no result: INS promoter inh)
CC1=C(C(=O)OCc2ccc(C)cc2)C(c2ccc(O)c([N+](=O)[O-])c2)NC(=O)N1 (centres undefined)	INS promoter inh 89
COc1ccc(-c2nc3scc(-c4ccc(OC)c(OC)c4)c3c(=O)o2)cc1	Autophagy mod active (no result: INS promoter inh)
CC1CN(C(=O)C(c2ccccc2)c2ccccc2)CC(C)O1 (centres undefined)	none
CCOC(=O)N/N=C\c1ccc(OC(=O)c2ccc3c(c2)OCO3)cc1	Autophagy mod active
Cc1cccc(S(=O)(=O)C(C#N)c2nc3ccccc3nc2N2CCOCC2)c1 (centres undefined)	none (no result: INS promoter inh)
COc1ccc(NC(=O)c2ccco2)cc1NC(=O)c1cccc(OC(C)C)c1	Autophagy mod active (no result: INS promoter inh)
O=C(/C=C/c1ccccc1)Nc1scc(-c2ccccc2)c1C(=O)O	Autophagy mod active (no result: INS promoter inh)
COc1ccccc1NC(=O)c1cc2cc(Br)ccc2cc1O	none (no result: Autophagy mod, Insulin prom up, INS promoter inh)
Cc1ccc2[nH]c3c(=S)nc[nH]c3c2c1	INS promoter inh 78
O=C(Nc1ccon1)c1sc2cc(F)ccc2c1Cl	Autophagy mod active
COc1ccc2c(C(=O)CN(C)C3CCCCC3)c[nH]c2c1	Insulin prom up 4.45
Cc1ccc(-c2nc(NC(=O)c3nn(C)cc3[N+](=O)[O-])sc2C)cc1	Autophagy mod active
CC/C(=N/Nc1ccc(Cl)cc1)c1cnnc(SC)n1	none
COc1cc(/C=N\Nc2ccc([N+](=O)[O-])cc2)ccc1OCC(=O)Nc1ccc(C)c(C)c1	Autophagy mod active (no result: Insulin prom up)
COc1ccc2[nH]c3c(=O)n4c(nc3c2c1)SCC4	none (no result: INS promoter inh)
Nc1c(-c2cccc([N+](=O)[O-])c2)nc2ccccn12	INS promoter inh 69
O=S(=O)(NCc1ccccc1)c1cnc[nH]1	none
O=C(CN1CCCc2ccccc21)N/N=C/c1c(O)ccc2ccccc12	none
C(=N\Nc1nc(-c2ccccc2)cs1)/c1ccncc1	none (no result: INS promoter inh)
Cc1ccc(-n2c(SCC(=O)N/N=C/c3c(C)nn(-c4ccccc4)c3C)nc3ccccc3c2=O)cc1	Autophagy mod active (no result: INS promoter inh)
O=C(CSc1nc2ccccc2c(=O)n1NC(=O)Cc1ccccc1)NCc1ccccc1Cl	none (no result: Insulin prom up)
Cc1ccc(NC(=O)c2ccc(C(C)(C)C)cc2)cc1-n1cnnn1	none
Cc1nnc(SCC(=O)NC(=O)Nc2ccc3c(c2)OCCO3)s1	Autophagy mod active (no result: INS promoter inh)
O=C(NCC1COc2ccccc2O1)c1ccccc1 (centres undefined)	none
CC1=C(C(=O)Nc2ccccc2C)C(c2ccc(C)o2)n2c(s/c(=C/c3ccccc3)c2=O)=N1 (centres undefined)	INS promoter inh 77
C=CC(O)Cc1c(C)n[nH]c1C (centres undefined)	INS promoter inh 76.9
COCCN(C)C(=O)CC1C(=O)NCCN1CC(c1ccccc1)c1ccccc1 (centres undefined)	none
Cn1cccc1/C=N/NC(=O)c1ccco1	none
CC(C)c1nc2cc3ccccc3cc2[nH]1	INS promoter inh 86
COc1ccc2c(C(=O)CN3CCSCC3)c[nH]c2c1	none (no result: Autophagy mod, INS promoter inh)
CO[C@H]1C[C@@H]2CC[C@@H](C)[C@@](O)(O2)C(=O)C(=O)N2CCCC[C@H]2C(=O)O[C@H]([C@H](C)C[C@@H]2CC[C@@H](O)[C@H](OC)C2)CC(=O)[C@H](C)C=C(C)[C@@H](O)[C@@H](OC)C(=O)[C@H](C)C[C@H](C)C=CC=CC=C1C	none (no result: Autophagy mod, INS promoter inh, PERK inh)
CN(C)CCC(=O)c1ccc2c(c1)OCO2	INS promoter inh 82 (no result: Insulin prom up)
Cc1cccc(NC(=O)Nc2cccc(C#N)c2)n1	none
COCC(=O)Oc1c(Sc2ccccc2[N+](=O)[O-])c(C)nn1C(C)(C)C	eIF4E 4G PPI 41
Cc1ccc(-n2nc(-c3ccco3)cc2C(=O)O)c(C)c1	eIF4E 4G PPI 40.0
c1cc2c(cc1C1CCCCC1)c1c3n2CCCNC3CCC1 (centres undefined)	Autophagy mod active, Insulin prom up inconclusive
CCn1c(NC(=O)c2ccco2)c(-c2ccccc2Cl)c(=O)c2ccccc21	INS promoter inh 90
N#CCCn1cc(C(=O)N2CCCCC2)c(-c2cccc([N+](=O)[O-])c2)n1	none (no result: INS promoter inh)
CCOC(=O)/C=c1\s/c(=C\c2ccc(C)cc2)c(=O)n1CC(=O)NCc1ccco1	INS promoter inh inconclusive
Cn1c(=O)n(C)c2cc([N+](=O)[O-])c(N3CCN(C(=O)C(C)(C)C)CC3)cc21	INS promoter inh 71.4
CCOC(=O)c1c(C)[nH]c(C(=O)CN2CC(C)OC(C)C2)c1C (centres undefined)	none (no result: INS promoter inh)
CCOC(=O)c1c(C)[nH]c(C(=O)CN2CCN(CC)CC2)c1C	eIF4E 4G PPI 54 (no result: Autophagy mod, INS promoter inh)
COc1ccc(NC2=CC(=O)N(C)C2=O)cc1	none
CCN(CC)c1ccc(/C=N/NC(=S)NCc2ccco2)cc1	INS promoter inh 100.0
CN1CCN(CCCNC(=O)c2ccc(/C=C3\Sc4ccccc4N(Cc4ccccc4F)C3=O)cc2)CC1	eIF4E 4G PPI 31 (no result: Insulin prom up)
CC1CCN(S(=O)(=O)c2ccc3c(c2)oc(=O)n3CC(=O)N2CCc3ccccc3C2)CC1	none (no result: INS promoter inh)
O=C1Nc2ccccc2C(=O)C1(Cl)Cc1ccccc1 (centres undefined)	eIF4E 4G PPI 38 (no result: Insulin prom up)
COc1ccccc1NS(=O)(=O)c1cccc(C(=O)N/N=C/c2ccc(NC(C)=O)cc2)c1	none (no result: INS promoter inh)
Brc1cc2c(cc1/C=N/Nc1nc(N3CCOCC3)nc(N3CCOCC3)n1)OCO2	none
O=C(COc1ccccc1)N1CCN=C1c1ccccc1	Insulin prom up 3.1
O=C(O)c1cn(C2CCCCC2)c2ccccc2c1=O	none (no result: Autophagy mod, INS promoter inh)
CCOC(=O)C1CSc2[nH]c(=O)sc2C1c1ccccc1 (centres undefined)	none
